Marburg entry inh = inhibitors of Marburg virus binding or cell entry. Marburg virus pseudotyped entry inhibition, cell reporter. Potency, µM (titrated, usually from 37.8 µM), usual class: inhibitors. AID 540276. 300,000 tested, 1.8% active; calls by dose curve; tested in HEK293 cells
AMA1 RON2 block = AMA1-RON2 (P. falciparum) interaction inhibition. AlphaScreen AMA1-biotinylated RON2 peptide binding. 360,000 tested, 0.2% active. Potency, µM (titrated, usually from 58.2 µM), usual class: inhibitors; active means well fitted inhibition curve with a large enough effect; inconclusive means small, poorly fitted or top-dose-only effect; inactive means no such curve, though single readings can be large or run the other way; further: nearly all actives have a fitted effect of over 45% in size
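AMA1 (3D7) with his tag at 25 nM final met compounds first, then biotinylated RON2 peptide at 25 nM; detection used donor plus acceptor beads, 10 µg/mL apiece, read by AlphaScreen after 30 min at room temperature.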
Lassa entry inh = Lassa virus entry inhibition | Lassa virus pseudotype entry inhibition, cell reporter | Potency, µM (top dose mostly 37.9 µM), hits mostly inhibitors | 300,000 tested, 1.2% active; calls by dose curve; tested in HEK293 cells; further: nearly all actives have a fitted effect of over 50% in size
Cycloheximide cs = counter-screen hit for Shiga toxin inhibitors, cycloheximide; cell reporter, cycloheximide protein synthesis inhibition counterscreen; 300,000 tested, 12% active; AID 2314; max response, %; in the data active means max response mostly above about 13%, no sharp cut-off; inactive means mostly below about 14%; further: read at 38.3 µM for the half of the compounds with a filed dose
Shiga inhibitor = blocks Shiga toxin action in Vero cells. 290,000 tested, 9.2% active. inhibition, % at 38.7 µM. Vero cells, Shiga toxin protein synthesis inhibition reporter; in the data active means inhibition mostly above about 28%, no sharp cut-off; inactive means mostly below about 43%
A number is an active result; ! = not confirmed by another sample; [ ] = another dose, or the depositor's remark. The full list was thinned out, with hits kept by preference.

`CCOc1ccc(-c2nc(CSc3nnc(C)s3)cs2)cc1OC` gave Marburg entry inh inactive, AMA1 RON2 block inactive, Lassa entry inh inactive, Cycloheximide cs 37.1 and Shiga inhibitor 89.2.
`CCCC(=O)Nc1ccc(C(=O)N/N=C/c2cccnc2)cc1` gave Marburg entry inh inconclusive, AMA1 RON2 block inactive, Lassa entry inh inactive, Cycloheximide cs inactive and Shiga inhibitor inactive.
CCc1ccc(OCc2nc(-c3ccccn3)no2)c(Br)c1 was read as Marburg entry inh inconclusive, AMA1 RON2 block inactive, Lassa entry inh inconclusive, Cycloheximide cs 29 and Shiga inhibitor inactive.
`Cc1ccccc1Nc1nc(N)nc(COC(=O)c2nn(C)c(=O)c3ccccc23)n1` gave AMA1 RON2 block inactive.
COCCCNC(=O)C[C@@H]1C[C@@]2(C(=O)OC)CC(C)(C)CC=C2N(Cc2ccccc2)C1=O was read as AMA1 RON2 block inactive.
CCOc1ccccc1OCC(=O)NC1CCCCC1 was read as Marburg entry inh inactive, AMA1 RON2 block inactive, Lassa entry inh inactive, Cycloheximide cs inactive and Shiga inhibitor inactive.
Screening Cc1ccc(CCC(=O)Nc2ccc(Cl)cc2Cl)o1 returned AMA1 RON2 block inactive.
Screening O=C(Nc1ccccc1C(=O)NC1CC1)c1ccccc1F returned AMA1 RON2 block inactive.
For COc1cc(C(=O)N(C)C2CCCCC2)cc(OC)c1OC the results were AMA1 RON2 block inactive.
For Cc1c(C(=O)O)cccc1-c1ccc(/C=C2/NC(=O)N(c3ccccc3)C2=O)o1 the results were AMA1 RON2 block inactive, Cycloheximide cs 28.4 and Shiga inhibitor inactive.
`CCc1cc(C(=O)Cc2cnn(-c3ccccc3)c2)c(O)cc1O` gave Marburg entry inh inconclusive, AMA1 RON2 block inactive, Lassa entry inh inactive, Cycloheximide cs inactive and Shiga inhibitor inactive.
CC(C)CNC(=O)COc1ccccc1[N+](=O)[O-] was read as Marburg entry inh inconclusive, AMA1 RON2 block inactive, Lassa entry inh inactive, Cycloheximide cs inactive and Shiga inhibitor inactive.
Screening O=c1cccccc1NN=C1CCCCC1 returned Marburg entry inh inconclusive, AMA1 RON2 block inactive, Lassa entry inh inactive, Cycloheximide cs 35.4 and Shiga inhibitor 80.0.
For CC(C)C[C@@H](CSc1ccc(Br)cc1)N1CCN(CC(C)C)CCC1=O the results were AMA1 RON2 block inactive, Cycloheximide cs 17.7 and Shiga inhibitor 74.8.
`Fc1ccc(-c2nnc(-c3ccc(F)cc3)o2)cc1` gave AMA1 RON2 block inactive, Cycloheximide cs 27.8 and Shiga inhibitor inactive.
Screening CCOC(=O)N1CCN(S(=O)(=O)c2ccc(C(=O)N(CCN(CC)CC)c3nc4ccc(C)cc4s3)cc2)CC1 returned Marburg entry inh inconclusive, AMA1 RON2 block inactive, Lassa entry inh inactive, Cycloheximide cs 23 and Shiga inhibitor inactive.
Screening COc1ccc(C(=O)Nc2ccc(-c3ccc(C)o3)cc2)cc1S(=O)(=O)N1CCOCC1 returned Marburg entry inh 13µM, AMA1 RON2 block inactive, Lassa entry inh 7.9µM, Cycloheximide cs 19 and Shiga inhibitor inactive.
Screening FC(F)(F)c1cccc(-c2nc(-c3ccncc3)no2)c1 returned Marburg entry inh inconclusive, AMA1 RON2 block inactive, Lassa entry inh inactive, Cycloheximide cs inactive and Shiga inhibitor inactive.
For Nc1ccc[n+](CC(=O)c2ccccc2)c1 the results were AMA1 RON2 block inactive and Cycloheximide cs inactive.
`CCOc1ccc(Nc2ccc([N+](=O)[O-])c3nonc23)cc1` gave AMA1 RON2 block inconclusive, Cycloheximide cs 33 and Shiga inhibitor 56.
O=C(Nc1cccc(F)c1)N1CCC(c2ccccc2)CC1 was read as AMA1 RON2 block inactive, Cycloheximide cs 41 and Shiga inhibitor 74.
C=CCN(C(=O)c1oc2c(Cl)cc(C)cc2c1C)C1CCS(=O)(=O)C1 (stereo not given) was read as AMA1 RON2 block inactive, Cycloheximide cs 59.7 and Shiga inhibitor 60.0.
Screening O=C1CC[C@@H](OCc2ccccc2)CCN1CC[C@H](Sc1ccccc1)c1ccccc1 returned AMA1 RON2 block inactive, Cycloheximide cs 10.7 and Shiga inhibitor inactive.
`O=S(=O)(Nc1ccc2c(c1)OCO2)c1cccs1` gave Marburg entry inh inactive, AMA1 RON2 block inactive, Lassa entry inh inactive, Cycloheximide cs inactive and Shiga inhibitor inactive.
`COc1ccc(/C=N/N2CCOCC2)cc1O` gave Marburg entry inh inconclusive, AMA1 RON2 block inactive[11.6 µM], Lassa entry inh inactive, Cycloheximide cs 28 and Shiga inhibitor 48.
